# Measurements from the supplement of paper PMC7411640.
# Where a name gives a salt, the structure may show the parent alone.
# Test system: MDA-MB-468
# Assay: phospho-S6 immunofluorescence (DAPI-normalised), per-plate z-score; higher = higher phospho-S6 signal (less pathway suppression)
# Conditions: co-treatment: vehicle; 24 h
# Description: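 GPCR-targeted compound library (MedChemExpress HY-L006) tested on MDA-MB-468 PTEN-null TNBC cells in 384-well plates at 0.1, 1 or 10 uM, combined with vehicle, GDC0941 450 nM or lapatinib 1 uM, for 24 h. Phospho-S6 (S240/244) immunofluorescence normalised to DAPI and expressed as a per-plate z-score; values are the mean of biological triplicates.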
row,Compound,phospho-S6 immunofluorescence (z-score)
1,CCN(CC)Cc1ccc(C(=O)N(CCc2ccccc2OC)[C@@H]2CCNC2)cc1 (compound 10 µM),0.12
2,OC(CCN1CCCCC1)(c1ccccc1)C1CCCCC1 (stereo unspecified) [Trihexyphenidyl (hydrochloride)] (compound 10 µM),0.56
3,OCCOCCN1CCN(C(c2ccccc2)c2ccc(Cl)cc2)CC1 (stereo unspecified) [Hydroxyzine (dihydrochloride)] (compound 10 µM),0.24
4,CN(C)[C@@H]1CCc2[nH]c3ccc(NC(=O)c4ccc(F)cc4)cc3c2C1 (compound 10 µM),-0.54
5,Cc1nc(C(=O)N2CCC[C@H]2Cc2nnc(-c3ccccc3)o2)c(-c2ccccc2F)s1 (compound 10 µM),0.17
6,O=C(O[C@H]1CN2CCC1CC2)N1CCc2ccccc2[C@@H]1c1ccccc1 [Solifenacin (Succinate)] (compound 10 µM),-0.65
7,COc1cc2nc(N3CCN(C(=O)c4ccco4)CC3)nc(N)c2cc1OC [Prazosin (hydrochloride)] (compound 10 µM),0.24
8,CN(C)CCc1c[nH]c2ccc(CS(=O)(=O)N3CCCC3)cc12 [Almotriptan (malate)] (compound 10 µM),0.38
9,Cc1ccc(S(=O)(=O)N2CCCC2c2ccc(F)cc2)cc1 (stereo unspecified) (compound 10 µM),-1.81
10,CCN(CCCCOC(=O)c1ccc(OC)c(OC)c1)C(C)Cc1ccc(OC)cc1 (stereo unspecified) [Mebeverine (hydrochloride)] (compound 10 µM),-0.85
11,CC(C)[N+]1(C)[C@@H]2CC[C@H]1C[C@@H](OC(=O)C(CO)c1ccccc1)C2 (stereo partly specified) [Ipratropium (bromide)] (compound 10 µM),-0.61
